Assay outcomes from PubChem BioAssay.
This is a sample that favours compounds with a hit; in the whole collection about 2.8% have one here.
POLI inh: inhibitors of human DNA polymerase iota; Q9UNA4; Pol iota fluorescent replication assay, 10 min; Potency, µM (highest dose often 115 µM), for the others: at the top dose activity, negative = inhibition, actives largely listed as inhibitors; hit rate 1% among 390,000; further: potency means the concentration at half of the fitted maximal effect
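Pol iota at 10 nM preincubated 15 min with compounds at room temperature; reaction started with fluorescent substrate, 50 nM final. Fluorescence read kinetically at 0 and 10 min; buffer-only wells as negative control.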
Pol beta inh: DNA polymerase beta (human) inhibition; Potency, µM (top dose mostly 114 µM), inactives show at the highest dose activity change, negative = inhibition, actives largely listed as inhibitors; P06746; Pol beta primer extension/strand displacement, fluorescence kinetic; hit rate 1.3% among 340,000; further: potency means the concentration at half of the fitted maximal effect; on the % scale 0 is the no-effect control and ±100 the full control effect
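Preincubation: enzyme (10 nM) with compound, 15 min, RT. Reaction: substrate added to 50 nM final. Reads: 0 and 10 min. Analysis: normalized, Hill fit.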
WRN helicase inh: WRN helicase (human) inhibition; AID 651768; Potency, µM (series often up to 114 µM), without a hit: at the highest dose activity change, negative = inhibition, actives largely listed as inhibitors; WRN helicase unwinding, fluorescent forked duplex, kinetic; hit rate 0.46% among 360,000; further: potency means the concentration at half of the fitted maximal effect; on the % scale 0 is the no-effect control and ±100 the full control effect; nearly all actives have a fitted effect of over 55% in size
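Primary qHTS, 1536-well format. 20 nM WRN + compound, 15 min RT; start with 100 nM forked fluorophore/quencher duplex, 2 mM ATP (final); kinetic read ex 525/em 598 nm.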
PI5P4K alpha inh: PI5P4K alpha (human) kinase inhibition; max response, %; hit rate 1.2% among 330,000; PI5P4Kalpha enzyme, ADP-Glo luminescence, 60 min; active compounds read low; active means max response of -50% or lower; inconclusive means between -30% and -50%; inactive means -30% or higher; further: value at the top dose of about 77 µM; on the % scale 0 is the no-effect control and ±100 the full control effect
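Reactions run in 0.038 M HEPES pH 7.4, 0.28 mM EGTA, 0.1% CHAPS and 5% DMSO, with PI5P4Kalpha, substrate, compound and 5 microM ATP final, one hour at room temperature. Readout is ADP-Glo luminescence.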
Pol kappa inh: blocks human DNA polymerase kappa activity; Q9UBT6; purified Pol kappa, fluorescent DNA synthesis assay, 10 min; Potency, µM (doses to about 107 µM), without a hit: at the highest dose activity, negative = inhibition, most hits filed as inhibitors; hit rate 0.53% among 400,000; AID 588579; further: potency means the concentration at half of the fitted maximal effect; on the % scale 0 is the no-effect control and ±100 the full control effect
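First, compounds were pin-transferred onto 10 nM Pol kappa. After 15 min at room temperature, substrate was added to 50 nM final. Fluorescence was then measured kinetically at 0 and 10 min.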
POLH inh: inhibitors of human DNA polymerase eta; hit rate 1.2% among 390,000; recombinant Pol eta, fluorescent DNA replication assay; Potency, µM (doses to about 114 µM), without a hit: at the top dose activity change, negative = inhibition, usual class: inhibitors; AID 588591; further: potency means the concentration at half of the fitted maximal effect; on the % scale 0 is the no-effect control and ±100 the full control effect
Target sequence (Q9Y253 whole entry, looked up): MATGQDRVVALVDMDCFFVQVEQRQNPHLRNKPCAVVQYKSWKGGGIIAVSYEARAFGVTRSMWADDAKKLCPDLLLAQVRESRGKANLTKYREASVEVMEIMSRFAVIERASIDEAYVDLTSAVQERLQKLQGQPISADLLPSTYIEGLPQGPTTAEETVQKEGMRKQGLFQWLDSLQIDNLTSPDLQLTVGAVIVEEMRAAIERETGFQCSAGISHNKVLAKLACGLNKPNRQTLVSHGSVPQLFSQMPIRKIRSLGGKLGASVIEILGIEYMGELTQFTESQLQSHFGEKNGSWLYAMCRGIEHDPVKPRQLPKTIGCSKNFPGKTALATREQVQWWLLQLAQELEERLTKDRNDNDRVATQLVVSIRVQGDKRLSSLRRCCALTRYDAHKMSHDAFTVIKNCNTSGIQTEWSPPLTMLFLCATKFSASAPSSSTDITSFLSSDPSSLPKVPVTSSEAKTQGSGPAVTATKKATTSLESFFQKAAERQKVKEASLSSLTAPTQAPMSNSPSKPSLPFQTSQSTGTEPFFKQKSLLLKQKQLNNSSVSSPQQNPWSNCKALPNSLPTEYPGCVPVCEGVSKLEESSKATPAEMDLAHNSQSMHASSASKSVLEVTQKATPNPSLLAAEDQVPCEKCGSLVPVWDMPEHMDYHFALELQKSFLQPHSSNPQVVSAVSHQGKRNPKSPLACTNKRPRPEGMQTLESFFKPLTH
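Pol eta at 10 nM preincubated with compounds 15 min at room temperature; reaction started with fluorescent substrate (50 nM final) and read kinetically at 0 and 10 min.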
Starred values were filed as active, the others as inactive; ? = inconclusive; nt = no result shown; ! = not confirmed by another sample; [ ] = remark or other dose. Unless noted, the call rests on the fitted dose curve; in most records, active means well fitted curve in the direction sought with a large enough effect; inconclusive means small, poorly fitted or top-dose-only effect, or another doubt; inactive means no such curve, though single readings can be large; an effect the other way counts as inactive or inconclusive.

SMILES	POLI inh	Pol beta inh	WRN helicase inh	PI5P4K alpha inh	Pol kappa inh	POLH inh
Cc1nn2c(C)c(C(=O)N3CCN(c4ccccc4)CC3)cnc2c1-c1ccccc1	-5.2%	?	nt	nt	0.6%	-5.9%
COc1ccc(N(CCCN2C(=O)c3cccc4cccc(c34)C2=O)C(=O)c2ccncc2)cc1	12.0%	0.7%	6.7%	-0.5	-3.7%	-4.8%
CCOC(=O)c1ccc(NC(=O)Cn2ncc(Cl)c(Cl)c2=O)cc1	28.2µM*	2.1%	-20.3%[57.1 µM]	-72.0*	-12.7%	?
CC(=O)N1CCc2c(sc(NC(=O)C3CC3)c2-c2nc3ccccc3s2)C1	47.8%	24.4%	-13.6%	-21.2	-19.1%	25.1µM*
C=CCN1C=C2C(=O)C(C)(OC(=O)CCC(=O)OC)C(=O)C=C2C=C1C1CC1 (stereo unspecified)	85.1%	-14.8%	-1.8%	-0.3	-5.0%	-3.6%
O=C(Cn1ncc(Cl)c(Cl)c1=O)NC1CCCCC1	0.9%	nt	1.1%	-12.2	-3.3%	-20.2%
COc1ccc(C2CC(c3cccs3)=NN2C(=O)CCCC(=O)O)cc1OC (stereo unspecified)	nt	nt	2.6%	-8.6	nt	-5.0%
CCCN(C(=O)Cn1cnc2onc(-c3ccc(F)cc3)c2c1=O)c1cccc(Cl)c1	-10.5%	1.3%	nt	nt	-5.1%	-5.3%
COc1ccc(CCNC(=O)c2cc(Nc3ccccc3)nc3ccccc23)cc1OC	79.4µM*	4.0%	nt	nt	-15.9%[60.1 µM]	-7.4%
O=C(O)CC1S/C(=N/N=C/c2ccc(-c3ccc(Cl)cc3[N+](=O)[O-])o2)NC1=O (stereo unspecified)	?	?	?	-52.4*	?	?
CCOC(=O)Cn1nc(-c2ccccc2)c2cnc3ccc(OCC)cc3c21	-13.8%	?	nt	nt	-19.7%	-1.4%
O=C(Cc1ccccc1)c1ccc(O)cc1O	4.8%	nt	-1.6%	6.3	-5.4%	-16.5%
COc1ccc([N+](=O)[O-])cc1NC(=O)Nc1cccc(Cl)c1	9.7%	0.8%	-9.6%	8.4	-9.8%	?
COc1cccc(-n2nc(-c3ccnn3-c3ccc(C)cc3)c(=O)n(C)c2=O)c1	9.2%	32.3%	?	-6.1	-7.9%	-7.2%
CCOc1ccc(C(c2c(O)cc(C)n(Cc3ccco3)c2=O)N2CCN(C)CC2)cc1 (stereo unspecified)	21.7%	?	nt	nt	-10.7%[60.1 µM]	-10.6%
CCN(CC)CCn1c2ccccc2c2cnc(N)c(C#N)c21	?	14.1µM*	-8.2%[57.1 µM]	0.5	?	?
Cc1cc(C)n2c(=S)[nH]nc2n1	3.4%	10.8%	56.2µM*	-75.9*	-13.9%	-1.2%
N#C/C(=C\c1ccc(-c2ccc(F)cc2F)o1)c1nc2ccccc2[nH]1	?	?	nt	nt	-7.9%	-0.7%
CCNc1nc(NCc2ccc(F)cc2)c2cnn(C)c2n1	-17.5%	27.7%	nt	nt	-19.8%[60.1 µM]	nt
CCn1cc2nc(SCc3cc(C)ccc3C)n(CCc3ccccc3)c(=O)c2n1	-14.4%	-6.5%	nt	nt	2.1%	-5.9%
Nc1c(N(CCC2=CCCCC2)C(=O)c2ccccc2F)c(=O)[nH]c(=O)n1Cc1ccccc1	79.4µM*	nt	5.0%[11.6 µM]	-0.2	-16.1%	-9.6%
CCOC(=O)C1CCCN(C(=O)Cn2sc3nc(C)cc(C)c3c2=O)C1 (stereo unspecified)	?	-7.7%	-0.6%	-80.9*	-18.4%	-5.0%
O=C1CC(c2ccc3c(c2)OCO3)c2ccc(O)cc2O1 (stereo unspecified)	nt	nt	nt	nt	-0.6%	nt
CCOc1cccc(C(=O)Nc2ccc(NC(=O)c3ccccc3)c(C)c2)c1	44.5%	8.6%	0.9%	0.0	-9.4%	-15.7%
COc1ccc(-[n+]2c(C)cc(/C=C3\Sc4ccccc4N3C)cc2C)cc1	23.8%	35.5µM*	?	-5.9	-5.3%[60.1 µM]	-18.5%
SMILES	POLI inh	Pol beta inh	WRN helicase inh	PI5P4K alpha inh	Pol kappa inh	POLH inh
Cc1cccc(CCn2c(=O)c3ccccc3n(Cc3ccccc3C)c2=O)c1	19.9%	-0.3%	nt	nt	-20.5%	-12.2%
CCOC(=O)c1ccc(N2C(=O)c3n[nH]c(-c4cccs4)c3C2c2cccc(OC)c2)cc1 (stereo unspecified)	-15.4%	-0.4%	nt	nt	-3.2%	-23.6%
S=C1SCN(Cc2ccccc2)CN1Cc1ccco1	nt	nt	-5.9%[11.6 µM]	-75.4*	nt	?
CN1Cc2sccc2C(c2ccc(O)c(O)c2)C1 (stereo unspecified)	nt	nt	nt	nt	-13.5%[60.1 µM]	nt
CC(C)(C)n1ncc2c(=O)n(Cc3cccc(-c4ccccc4)c3)cnc21	20.4%	nt	nt	nt	2.9%	nt
O=C(Cc1cc(=O)[nH][nH]1)N/N=C/C(Cl)=C/c1ccccc1	3.16µM*!	50.1µM*	-2.1%[11.6 µM]	?	-29.8%	?
Cc1ccc(S(=O)(=O)NCC(=O)OC(C)C(=O)NC2CCCCC2C)cc1C (stereo unspecified)	21.9%	nt	9.6%	9.9	1.1%	-12.6%
CCOC(=O)C(CC)Sc1ncnc2c1c(-c1ccccc1)cn2-c1ccc(OC)cc1 (stereo unspecified)	-14.4%	9.3%	nt	nt	-7.3%	-8.9%
COc1cc(C=NNC(=O)c2ccc(NS(=O)(=O)c3cccs3)cc2)cc(Br)c1O	?	nt	-28.3%	-82.3*	-23.7%	?
C1=CN2CC=Cc3cc(/C=C/c4ccnc5ccccc45)cc(c32)C1	79.4µM*	nt	nt	nt	?	nt
Cc1ccccc1OC1CCN(C(=O)C2CCC(=O)N(C3CCCC3)C2)CC1 (stereo unspecified)	-22.7%	1.7%	1.8%	-1.1	-5.9%	1.5%
COc1ccc2oc(-c3ccco3)cc(=O)c2c1	7.3%	50.1µM*	0.4%	-1.8	7.6%	0.4%
COC(=O)c1ccc(C(=O)OC)c(NC(=O)c2c(-c3ccccc3)noc2C)c1	-11.7%	-3.6%	nt	nt	-27.5%	-6.7%
COC(=O)CCCC1=CC2=CC(=O)C(C)(OC(=O)c3cccs3)C(=O)C2=CN1Cc1ccco1 (stereo unspecified)	?	50.1µM*	-19.1%[57.1 µM]	?	?	?
N=C1S/C(=C\c2ccccc2F)C(=O)N1c1ccc(F)cc1	18.8%	32.6%	11.3%	-6.4	-0.5%	-18.2%
C#CCOCCOCCOCCNc1nc(N2CCN(C(=O)[C@H](Cc3ccc(O)cc3)n3cc([C@@H](N)CC(C)C)nn3)CC2)nc(N2CCN(C(=O)[C@H](Cc3cc4ccccc4[nH]3)n3cc([C@@H](N)CC(C)C)nn3)CC2)n1	?	35.5µM*	?	?	-4.1%	-19.5%
COc1cc(CNc2ccc(O)cc2)cc(Br)c1OCc1ccccc1	15.8µM*	-0.9%	-19.9%[11.6 µM]	-6.9	-15.2%	?
Cc1ccc(C)c(SCC(=O)OC/C(O)=C(\C#N)c2nc3ccccc3[nH]2)c1	?	?	-18.2%[57.1 µM]	?	-28.2%	44.7µM*
C=Cc1ccc(Cn2c(C)c(CNCc3ccc(SC)cc3)c(C(=O)O)c2C)cc1	-9.2%	26.4%	nt	nt	-14.2%	-4.5%
COC(=O)c1nn(-c2ccc3c(c2)OCO3)cc1O	-2.4%	31.9%	0.4%	nt	-9.3%	-11.7%
